This is a sample that favours compounds with a hit; in the whole collection about 0.45% have one here.
FMDV FLuc: Primary qHTS Assay for Foot and Mouth Disease Virus Antivirals against NCGC Sytravon and CBC Compound Libraries: Firefly Luciferase Signal | Potency, µM (titrated, usually from 57.5 µM), hits mostly inhibitors | actives 0.23% (n = 120,000) | FMDV antiviral cell assay, firefly luciferase signal; note: nearly all actives have a fitted effect of over 60% in size
FMDV RLuc: Primary qHTS Assay for Foot and Mouth Disease Virus Antivirals against NCGC Sytravon and CBC Compound Libraries: Renilla Luciferase Signal; Potency, µM (titrated, usually from 57.5 µM), most hits filed as inhibitors; actives 0.32% (n = 120,000); FMDV replicon cells, Renilla luciferase signal; note: nearly all actives have a fitted effect of over 55% in size
Of the large screens only hits and unclear results are named; the others gave an inactive call; ! = not confirmed by another sample. Calls come from the whole dose curve.

CCOC(=O)C1=C(C)NC(=O)CC1c1ccccc1F (stereo not drawn)	none
COc1ccc2[nH]c(C)c(CCNCc3ccc(C(F)(F)F)cc3)c2c1	FMDV FLuc inconclusive, FMDV RLuc 4.5µM
Cc1ccc(Nc2nc(NCc3ccc(Cl)cc3)nc(N)c2[N+](=O)[O-])cc1	none
CCCc1cc(=O)[nH]c(SC(C)C(=O)NC(=O)NC2CCCCC2)n1 (stereo not drawn)	FMDV FLuc 10µM, FMDV RLuc inconclusive
Cc1ccc(OCC(=O)Nc2cc(C(F)(F)F)ccc2N2CCOCC2)cc1C	none
Cc1cccc(C)c1NC(=O)CC(C)(C)CC(=O)O	none
CC(NC(=O)c1cccs1)C(=O)N(CC#N)C1CC1 (stereo not drawn)	none
NC1CSC(CCCCC(=O)O)C1N (stereo not drawn)	none
O=C(Nc1ccccc1Cl)C12CC3CC(CC(Cl)(C3)C1)C2	none
CC(C)c1cc(C(=O)Nc2cccc(Cl)c2)nn1C1CCS(=O)(=O)C1 (stereo not drawn)	none
Cc1ccc(/C=C(/C#N)C(=O)Nc2cccc3ncccc23)cc1	none
CC1(C)CC(=O)C2=C(C1)Nc1[nH]n(-c3ccccc3)c(=O)c1C2c1ccc(F)cc1 (stereo not drawn)	none
CC1=C(C#N)C(c2cc(Br)ccc2OC(F)F)C(C#N)=C(C)N1	FMDV FLuc inconclusive, FMDV RLuc 28.2µM
Cc1ccc(C(=O)N2CCC(c3nc4cc(C(F)(F)F)ccc4s3)CC2)cn1	FMDV FLuc inconclusive, FMDV RLuc 14.1µM
O=C(NCC(c1ccccc1)c1ccccc1)c1nn(-c2ccccc2Cl)nc1CO	FMDV FLuc inconclusive, FMDV RLuc 28.2µM!
O=C(CN1CCCC1c1ccc2c(c1)OCCCO2)Nc1c(Cl)cccc1C(F)(F)F (stereo not drawn)	none
COc1ccc(CCNC(=O)c2cc(=O)c3ccccc3o2)cc1OC	none
CC(C)c1cc(C(=O)N2CCN(CC(=O)NCc3ccccc3)CC2)c2ccccc2n1	none
Cc1ccc(-n2c(/C=C\c3ccc(F)c(F)c3)nc3ccccc3c2=O)c(C)c1	FMDV FLuc 7.94µM, FMDV RLuc 3.55µM
Cc1nc(/C=C/C(=O)N2CCN(c3cccc(C(F)(F)F)c3)CC2)cs1	FMDV FLuc inconclusive, FMDV RLuc 20µM
CCn1c(=O)c(C(=O)Nc2ccc(Cl)c(C(F)(F)F)c2)nc2cc(C)c(C)cc21	none
CC1(C)CC(=O)C2=C(C1)Nc1[nH]n(-c3ccccc3)c(=O)c1C2c1ccc(O)cc1 (stereo not drawn)	FMDV RLuc 10µM
CCOCCCNCc1ccc(C)cc1	none
COc1ccc(Nc2cc(C)nc(Nc3ccc(NC(=O)C4CCCCC4)cc3)n2)cc1	FMDV FLuc inconclusive, FMDV RLuc 28.2µM
CC(NC(=O)C(c1ccccc1)c1ccccc1)C1CC2CCC1C2 (stereo not drawn)	none
CCCOC(=O)C1=C(C)Nc2nnnn2C1c1cc(Br)ccc1OCC (stereo not drawn)	none
COc1cccc(C(=O)/C(=C/c2ccccn2)c2nc3ccccc3o2)c1	FMDV RLuc inconclusive
CCN(c1ccc2sc(C(=O)NCCC(C)C)cc2c1)S(C)(=O)=O	FMDV FLuc inconclusive, FMDV RLuc 25.1µM
COc1ccc2[nH]cc(C(NCC(C)C)C(=O)O)c2c1 (stereo not drawn)	none
O=C(Cc1ccccc1)NC1CCN(c2ccc(S(=O)(=O)C(F)(F)F)cc2)CC1	FMDV FLuc 3.16µM, FMDV RLuc 3.55µM
Cc1nc(C)c(-c2ccc(SCC(=O)Nc3ccc(Br)cc3)nn2)s1	FMDV FLuc inconclusive, FMDV RLuc 2.8µM
CSC1=N/C(=C\c2cccc(Cl)c2)C(=O)S1	none
COc1cc(OC)c(NC(=O)NCc2ccc3c(c2)CCN3C(=O)c2ccccc2)cc1Cl	FMDV RLuc 22.4µM
COc1ccc(CCNc2ncnc3onc(C)c23)c(OC)c1	FMDV FLuc inconclusive, FMDV RLuc 0.89µM
Cc1cccc(Cn2c(NCCCO)nc3c2c(=O)n(C)c(=O)n3C)c1	none
COc1ccc(C(=O)N2CCN(Cc3cc(=O)oc4cc(C)ccc34)CC2)c(OC)c1	none
CN1C(C(=O)c2ccccc2)=C(OC(=O)c2ccccn2)c2ccccc2S1(=O)=O	none
CC(NC(=O)c1nn(C)c(=O)c2ccccc12)c1ccccc1 (stereo not drawn)	none
O=C(Nc1ccc(C23CC4CC(CC(C4)C2)C3)cc1)c1cccc(Cl)c1	FMDV FLuc 0.355µM
CC(=O)c1c(C)[nH]c(C(=O)C(C)Oc2c(F)c(F)cc(F)c2F)c1C (stereo not drawn)	FMDV FLuc inconclusive
Cc1c(Cl)cccc1Nc1nc(N)c(C(=O)C(C)C)s1	none
CC(CC(=O)O)(C(=O)O)c1ccccc1 (stereo not drawn)	none
Cc1cccc(NC(=O)CCl)c1	FMDV FLuc inconclusive, FMDV RLuc 32µM
COc1ccc(NC(=O)COc2ccc(Cl)cc2Cl)c2cccnc12	FMDV FLuc 2.5µM, FMDV RLuc inconclusive
CCN(C(=O)CSc1nc2ccsc2c(=O)n1C)c1ccccc1	none
Nc1nccnc1C(=O)NCc1ccc(O)cc1	none
COc1ccc2c(c1)c(C(C)=O)c(C)n2Cc1ccccc1	FMDV FLuc 20µM, FMDV RLuc inconclusive
CCCCOCCCNC(=O)CCC(=O)NC(C)(C)C	none
Cc1ccc2nc(C)c(Cc3nnc(SCC(=O)Nc4cccc(Cl)c4C)n3C)c(=O)n2c1	none
COc1cc(-c2nc(-c3ccc(Br)cc3)no2)cc(OC)c1OC	FMDV FLuc 0.4µM
CCCCOc1ccc(C(=O)NCCS(=O)(=O)N2CCN(c3ccccc3OC)CC2)cc1	FMDV FLuc 18µM, FMDV RLuc inconclusive
CCc1ccc(-c2nc(CSCC(=O)NCCCOC)c(C)o2)cc1	FMDV FLuc 25.1µM
COC1C(O)C(C)OC(OC2CCC3(C)C(CC[C@@H]4[C@@H]3CCC3(C)C(C5=CC(=O)OC5)C(O)CC43O)C2)C1O (stereo partly drawn)	FMDV FLuc 2.24µM, FMDV RLuc 5.62µM
Cc1ccccc1OCC(O)CN1CCN(c2nccs2)CC1 (stereo not drawn)	none
CCN(Cc1ccc(OC)cc1)Cc1cc(=O)oc2c(C)cc(C)cc12	FMDV FLuc inconclusive
Cc1cc(C)cc(-n2ccnc2SCC(=O)Nc2cccc3ccccc23)c1	none
Cc1c(CC(=O)Nc2ccc(C(C)(C)C)cc2)c(=O)oc2cc(O)ccc12	none
CC(C)CNc1nc(-c2ccc(S(=O)(=O)N3CCCC3)cc2)cs1	FMDV FLuc inconclusive, FMDV RLuc 22µM
CCCCOc1ccc2c(C)c(CCC)c(=O)oc2c1	none
O=C(O)CC1(CC(=O)Nc2ccccc2CO)CCCCC1	none
Cc1nc(C)c(-c2ccc(SCC(=O)Nc3ccc(F)c(F)c3)nn2)s1	FMDV FLuc inconclusive, FMDV RLuc 7.94µM
COc1cc(C(=O)Nc2ccccc2-c2nc(-c3ccc(C)cc3)no2)cc(OC)c1OC	FMDV RLuc 35µM
CC(C)OC(=O)c1ccc(NC(=O)CCc2ncc(-c3ccc(F)cc3F)o2)cc1	none
Cc1cc(C)c2nc(-c3cccc(Cl)c3)c(C)c(C(=O)NC3CCCCC3)c2c1	none
COc1ccccc1-c1noc(Cn2cnc3c(oc4ccccc43)c2=O)n1	none
CCCCNC(=O)CCc1c(C)nc2cc(-c3ccccc3)nn2c1C	FMDV FLuc 1.78µM
CC(NC(=O)CC1CCCO1)c1ccc(-c2ccccc2)cc1 (stereo not drawn)	FMDV RLuc inconclusive
COC(=O)c1ccc(COC(=O)[C@H](C)NC(=O)c2ccccc2)cc1	none
COc1ccc(S(=O)(=O)[C@H]2CS(=O)(=O)C[C@@H]2N2CCN(c3ccc(F)cc3)CC2)cc1	none
COc1ccccc1OCCn1cc(C(=O)C(F)(F)F)c2cc(Br)ccc21	none

Screens deposited in PubChem by National Center for Advancing Translational Sciences (NCATS).
